Screens from PubChem BioAssay.
Only some compounds are listed: those with a hit (about 3.1% of all), similar ones and a draw of the others.
VDR inhibitor – blocks the human vitamin D receptor; VDR-SRC2-3 peptide fluorescence polarization, 2 h; Potency, µM, without a hit: max response, negative = inhibition, most hits filed as inhibitors; hit rate 0.93% among 400,000; note: potency is the fitted concentration of half-maximal effect
Target sequence (P11473 whole entry, looked up): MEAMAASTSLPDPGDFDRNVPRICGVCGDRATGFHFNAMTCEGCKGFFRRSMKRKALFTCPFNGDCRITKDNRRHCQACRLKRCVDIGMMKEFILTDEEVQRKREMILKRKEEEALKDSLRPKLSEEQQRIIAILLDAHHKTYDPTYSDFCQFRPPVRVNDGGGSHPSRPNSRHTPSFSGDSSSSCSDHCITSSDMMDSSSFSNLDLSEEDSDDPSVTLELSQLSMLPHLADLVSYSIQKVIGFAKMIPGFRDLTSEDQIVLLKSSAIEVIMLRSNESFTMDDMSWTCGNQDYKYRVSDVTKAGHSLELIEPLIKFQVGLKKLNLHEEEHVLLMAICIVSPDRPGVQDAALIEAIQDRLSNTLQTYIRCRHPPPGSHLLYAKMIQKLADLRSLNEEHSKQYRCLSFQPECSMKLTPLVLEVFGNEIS
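Fluorescence polarization assay measuring small-molecule disruption of VDR binding to the coregulator peptide SRC2-3. Compounds were pin-transferred (23 nl) into the reagent mix and incubated 2 h at room temperature before reading.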
GLS inhibitor – blocks human kidney-isoform glutaminase activity. O94925. GLS enzymatic activity, qHTS titration. Potency, µM (top dose mostly 45.5 µM), without a hit: top-dose activity change, negative = inhibition, usual class: inhibitors. hit rate 0.21% among 410,000; note: potency is the fitted concentration of half-maximal effect
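Glutamate formation by hKGA was monitored fluorometrically using coupled glutamate oxidase, HRP and Amplex Red. Substrate was added as 1 mM L-glutamine solution; incubation was 30 min at RT after an initial read.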
KAT2A inh – inhibitors of human GCN5L2 histone acetyltransferase. hit rate 0.21% among 390,000. Q92830. GCN5L2 HAT assay, ThioGlo1 CoA-SH fluorescence. Potency, µM (highest dose often 58.9 µM), for inactives: at the top dose activity change, negative = inhibition, most hits filed as inhibitors; note: potency is the fitted concentration of half-maximal effect
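Fluorescence readout, Ex340nm/Em540nm: ThioGlo1 (50uM final) reacts with free CoA thiol released as 20nM GCN5L2 acetylates H3(1-25) peptide (75uM) using acetyl-CoA (70uM). Compound and enzyme sat 15 min beforehand; 20 min room-temperature reaction.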
PI4K2A inh – PI4K2A (human) kinase inhibition; Q9BTU6; purified PI4K2A, ADP-Glo luminescence, 1 h; hits give low values; activity change, negative = inhibition, % at 76.9 µM; hit rate 0.13% among 420,000; in the data active = activity change below about -50%; inconclusive = mostly about -30% to -49%;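 note: -100% = wells without enzyme as full effect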
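Compounds are screened against recombinant PI4K2A using PI as substrate and ATP, the latter dispensed at 300 microM. Reactions run one hour at ambient temperature before ADP-Glo detection; full inhibition defined by wells lacking enzyme.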
PLK1 PBD block – blocks phosphopeptide binding to human PLK1 polo-box domain | P53350 | Plk1 PBD binding of FITC phosphopeptide, fluorescence polarization | Potency, µM, for inactives: max response, negative = inhibition, usual class: inhibitors | hit rate 2.8% among 360,000; note: potency is the fitted concentration of half-maximal effect; series mostly up to about 57 µM; nearly all actives have a fitted effect of over 65% in size
* hit, by the source's call; ? = inconclusive; / = not tested or not shown; ! = not active in a repeat. Unless noted, calls come from the whole dose curve; as a rule, active = well fitted curve in the direction sought with a large enough effect; inconclusive = small, poorly fitted or top-dose-only effect, or another doubt; inactive = no such curve, though single readings can be large; an effect the other way counts as inactive or inconclusive. Unless noted, % is set by controls: 0 for no effect and ±100 for the full control effect.

SMILES	VDR inhibitor	GLS inhibitor	KAT2A inh	PI4K2A inh	PLK1 PBD block
Cc1ccc(C)c(S(=O)(=O)Nc2ccc(O)c3ccccc23)c1	?	13.5%	-6.7%	-25.6	23.8µM*
CCCCCCCCN1C(=O)[C@@H](CC(=O)NCc2cccs2)C[C@@]2(C(=O)OC)C1=C[C@H](COCc1ccccc1)O[C@@H]2C	/	/	/	-3.6	/
Cc1ccc(Nc2nnns2)cc1C	44.7µM*	5.3%	-3.6%	-1.7	26.7µM*
COc1cccc([C@@H]2Oc3ccc(Br)cc3C[C@H]2OC(=O)Nc2cc(OC)c(OC)c(OC)c2)c1	-0.5%	/	/	/	/
COc1cccc(CN2CCN(C(=O)c3ccc(-c4ccccc4)cc3)CC2)c1OC	1.8%	4.1%	-4.5%	-0.5	29.9µM*
CC(C)CC(=O)n1sc(NC(=O)c2ccccc2)nc1=O	44.7µM*	2.3%	-5.7%	2.8	-6.7%
CC1C(=O)CCC1(C(=O)O)c1ccccc1 (stereo unspecified)	-6.7%	58.7%	-5.5%	-2.1	23.8µM*
O=C(c1ccccc1Cl)N1CCC(Oc2cccnc2)CC1	/	/	/	-1.7	/
O=C(O)c1ccccc1N=Nc1ccc(O)cc1	?	43.6%	/	-4.7	29.9µM*
COC(=O)c1ccccc1NC(=O)CSc1nc2ccsc2c(=O)n1CCC(C)C	2.8%	8.8%	-8.0%	0.8	/
COc1ccc(-n2nc3c(N4CCC(C(=O)NCC(C)c5ccccc5)CC4)nnc(C)c3c2C)cc1 (stereo unspecified)	?	-4.9%	2.0%	5.7	6.7µM*
COc1ccc(-c2cc(C(F)F)n3ncc(C(=O)N4CCc5ccccc54)c3n2)cc1	?	?	-0.3%	0.4	6.7µM*
CCCOc1ccc2cc(-c3ccccn3)c(=O)oc2c1	10.2%	-0.4%	-9.8%	-61.0*	-13.9%
COc1ccc(OC)c(NC(=O)c2cc3c(n(-c4ccc(Cl)cc4)c2=O)CC(C)(C)CC3=O)c1	-1.4%	-2.9%	-10.7%	1.3	/
CCC(=O)Nc1sc2c(c1C#N)CCC2	-1.8%	-8.8%	-4.0%	0.4	?
COc1ccccc1-c1cc(C(=O)Nc2cc(C)on2)no1	5.6%	-9.5%	-8.8%	-84.6*	-5.0%
CNCC(=O)NC(CCCN=C(N)N)C(=O)NC(C(=O)NC(Cc1ccc(O)cc1)C(=O)NC(C(=O)NC(Cc1cnc[nH]1)C(=O)N1CCCC1C(=O)NC(C)C(=O)O)C(C)C)C(C)C (stereo unspecified)	-4.9%	13.1%	0.9%	/	/
O=C(O)c1ccc(/C=N/Nc2cccc(C(F)(F)F)c2)cc1	-18.0%	14.1µM*	-5.1%	0.9	?
Cc1ccn2cc(CCNC(=O)CC(C)(C)C)nc2c1	-17.2%	11.8%	1.1%	1.2	-2.0%
COc1ncc2nc(CCc3ccccc3)c(=O)n(Cc3cccs3)c2n1	1.3%	/	-6.6%	/	/
Cc1cccc(CS(=O)(=O)c2nnc([C@H](Cc3ccccc3)NC(=O)OC(C)(C)C)o2)c1	?	-6.3%	-8.6%	60.6	2.67µM*
C=CCc1cccc(/C=N/NC(=O)CN2CCN(Cc3ccccc3)CC2)c1O	-4.8%	/	-19.9%	/	/
C=CCN1C=C2C(=O)C(C)(OC(=O)CCC(=O)OC)C(=O)C(Br)=C2C=C1c1ccc(OC)cc1 (stereo unspecified)	?	-1.0%	-2.2%	-17.1	?
O=C(Cn1cc(C(F)(F)F)ccc1=O)N/N=C/c1ccccc1O	?	71.5%	-3.4%	8.4	29.9µM*
Cc1ccc(-c2nn(C)c(=O)c3ccccc23)cc1CNC(=O)CSc1nc2ccccc2o1	-3.2%	65.8%	-10.4%	-17.5	26.7µM*!
SMILES	VDR inhibitor	GLS inhibitor	KAT2A inh	PI4K2A inh	PLK1 PBD block
Oc1c(N=Nc2ccc(F)cc2)ccc2ccccc12	?	-33.5%	2.9%	-9.7	9.47µM*
COc1ccc(C(=O)N2CCCC(N3CCN(c4ccccc4OC)CC3)C2)c(OC)n1 (stereo unspecified)	0.5%	12.5%	-22.0%	3.4	5.3%
C/C(=N\NC(=O)c1cccc(N/N=C(\C)c2ccncc2)c1)c1ccncc1	-20.5%	37.8%	-11.1%	-4.5	26.7µM*
CON(c1nc(Cl)nc(N(C)C)n1)S(=O)(=O)c1ccccc1Cl	3.0%	-3.0%	1.7%	-6.5	-8.7%
Clc1ccc(Sc2ccccn2)cc1	3.3%	-6.6%	-7.9%	1.8	-8.1%
Cc1cc(NC(=O)CCC(=O)N(CC2CCCO2)C(C(=O)NC2CCCC2)c2cccnc2)no1 (stereo unspecified)	-17.1%	22.5%	-6.3%	-10.1	26.7µM*
O=C(CCSc1ccccc1)Nc1ncccn1	-3.6%	-3.0%	0.0%	1.4	-9.0%
CCOC(=O)N1CCC2(CC1)OC(=O)C(C)=C2C(=O)NCc1cccc(F)c1	-1.3%	4.2%	-2.5%	2.5	/
